Source: PubChem BioAssay AID1159580 (chemical genetic matrix, 2015)
“And” between values parts separate entries of the source, which are not always exact repeats. Equal values may be shown once. Screen size: about 5,500 compounds; about 2,000 (36%) were called active. Roughly 18% stayed inconclusive and do not appear here. Rule as the data show it: active = normalized growth mostly below about 0.91 (no sharp cut-off); inconclusive = no clear call, values can overlap the other calls; inactive = mostly above about 0.92. The list shows a part of the results.

Experiment: chemical genetic growth profiling, strain panel (AID 1159580);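 also: tested at 20 µM; growth read once vehicle control cultures reached saturation at 30 °C; 1 = growth at the plate median or of vehicle wells; lower values mean less growth of the strain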
Details: S. cerevisiae deletion strains, growth OD

Measured: normalized growth

Cc1ccc(S(=O)(=O)NC(=O)NN2CC3CCCC3C2)cc1 (configuration not stated)
inactive: locus YAL013W, strain DEP1, stronger effect = lower value 1.01 | locus YAL021C, strain ccr4, stronger effect = lower value 0.996 | locus YAL026C, strain drs2, stronger effect = lower value 0.979 | locus YAL030W, strain snc1, stronger effect = lower value 0.982 | locus YBL061C, strain skt5, stronger effect = lower value 0.981 | locus YBR009C, strain hhf1, stronger effect = lower value 0.976 | locus YBR021W, strain FUR4, stronger effect = lower value 1.01 | locus YBR023C, strain chs3, stronger effect = lower value 0.973 | locus YBR171W, strain sec66, stronger effect = lower value 0.995 | locus YBR229C, strain ROT2, stronger effect = lower value 1.01 | locus YBR231C, strain swc5, stronger effect = lower value 0.984 | locus YBR279W, strain paf1, stronger effect = lower value 0.987 | locus YCL011C, strain gbp2, stronger effect = lower value 0.961 | locus YCL016C, strain dcc1, stronger effect = lower value 0.98 | locus YCL029C, strain bik1, stronger effect = lower value 1.01 | locus YCL069W, strain vba3, stronger effect = lower value 0.993 | locus YCR088W, strain abp1, stronger effect = lower value 0.972 | locus YDL005C, strain med2, stronger effect = lower value 0.98 | locus YDL035C, strain GPR1, stronger effect = lower value 0.946 | locus YDL040C, strain nat1, stronger effect = lower value 0.984 | locus YDL074C, strain BRE1, stronger effect = lower value 1.01 | locus YDL101C, strain DUN1, stronger effect = lower value 1.02 | locus YDL134C, strain PPH21, stronger effect = lower value 0.962 | locus YDL185W, strain tfp1, stronger effect = lower value 1.02 | locus YDL192W, strain arf1, stronger effect = lower value 1.01 | locus YDR001C, strain nth1, stronger effect = lower value 0.968 | locus YDR069C, strain doa4, stronger effect = lower value 0.99 | locus YDR101C, strain arx1, stronger effect = lower value 1 | locus YDR137W, strain rgp1, stronger effect = lower value 0.89 | locus YDR159W, strain sac3, stronger effect = lower value 0.991 | locus YDR162C, strain NBP2, stronger effect = lower value 0.994 | locus YDR195W, strain ref2 0.975 | locus YDR297W, strain sur2, stronger effect = lower value 0.975 | locus YDR318W, strain mcm21, stronger effect = lower value 1.01 | locus YDR334W, strain swr1, stronger effect = lower value 0.959 | locus YDR335W, strain msn5, stronger effect = lower value 0.979 | locus YDR388W, stronger effect = lower value 1.01 | locus YDR392W, strain spt3, stronger effect = lower value 0.974 | locus YDR502C, strain sam2, stronger effect = lower value 0.997 | locus YEL003W, strain gim4, stronger effect = lower value 0.968 | locus YEL037C, strain rad23, stronger effect = lower value 0.986 | locus YEL061C, strain CIN8 (second series), stronger effect = lower value 0.955 | locus YEL061C, strain CIN8, stronger effect = lower value 1 | locus YER015W, strain faa2, stronger effect = lower value 0.975 | locus YER016W, strain bim1, stronger effect = lower value 0.995 | locus YER110C, stronger effect = lower value 1.02 | locus YER111C, strain swi4, stronger effect = lower value 0.972 | locus YER155C, strain BEM2 (second series), stronger effect = lower value 0.977 | locus YER155C, strain BEM2, stronger effect = lower value 1 | locus YER167W, strain BCK2, stronger effect = lower value 1 | locus YFR010W, strain ubp6, stronger effect = lower value 0.986 | locus YGL078C, strain dbp3, stronger effect = lower value 1.01 | locus YGL086W, strain mad1, stronger effect = lower value 0.984 | locus YGL167C, strain pmr1, stronger effect = lower value 0.982 | locus YGL173C, strain kem1, stronger effect = lower value 1 | locus YGL227W, strain vid30, stronger effect = lower value 0.969 | locus YGL240W, strain doc1, stronger effect = lower value 0.969 | locus YGL248W, strain PDE1, stronger effect = lower value 0.995 | locus YGL253W, strain hxk2, stronger effect = lower value 0.987 | locus YGR135W, strain pre9, stronger effect = lower value 1.03 | locus YGR229C, strain SMI1, stronger effect = lower value 1.01 | locus YGR252W, strain gcn5, stronger effect = lower value 1.05 | locus YHR013C, strain ard1, stronger effect = lower value 0.967 | locus YHR027C, strain rpn1, stronger effect = lower value 0.983 | locus YHR030C, strain SLT2, stronger effect = lower value 1 and 0.961 | locus YHR079C, strain IRE1 (second series), stronger effect = lower value 1.01 | locus YHR079C, strain IRE1, stronger effect = lower value 0.966 | locus YHR094C, strain hxt1, stronger effect = lower value 1.01 | locus YHR129C, strain ARP1, stronger effect = lower value 0.992 | locus YHR142W, strain chs7, stronger effect = lower value 0.98 | locus YHR200W, strain rpn10, stronger effect = lower value 1.01 | locus YIL066C, strain RNR3, stronger effect = lower value 1 | locus YIL073C, strain SPO22, stronger effect = lower value 1.05 | locus YIL125W, strain kgd1, stronger effect = lower value 1.01 | locus YIR030C, strain dcg1, stronger effect = lower value 1.03 | locus YJL092W, strain hpr5, stronger effect = lower value 0.954 | locus YJL095W, strain BCK1 (second series), stronger effect = lower value 0.973 | locus YJL095W, strain BCK1, stronger effect = lower value 1.02 and 0.973 | locus YJL115W, strain asf1, stronger effect = lower value 0.945 | locus YJL129C, strain trk1, stronger effect = lower value 0.954 | locus YJL134W, strain LCB3, stronger effect = lower value 1 | locus YJL154C, strain vps35, stronger effect = lower value 0.97 | locus YJL164C, strain tpk1, stronger effect = lower value 0.97 | locus YJL166W, strain qcr8, stronger effect = lower value 0.981 | locus YJL168C, strain set2, stronger effect = lower value 1.01 | locus YJL187C, strain SWE1 (second series), stronger effect = lower value 1 | locus YJL187C, strain SWE1, stronger effect = lower value 0.989
